{"source": "PubChem BioAssay (NCI)", "note": "About 83,000 compounds went through this panel and 20% of them were active in at least one assay; those are over-represented in the sample as a whole.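 Note: values are percent growth. 100 is the growth of untreated cells, values between 100 and 0 indicate rising inhibition; between -100 and 0 indicates cell death.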 The source made the active and inactive calls. How the source made its calls: active means growth percent below 10; inactive means the rest.", "data": [{"system": "HL-60(TB) leukemia", "test": "NCI-60 one-dose screen, 48 h (100 = growth as untreated, 0 = no growth, -100 = all killed)", "conditions": "10 µM unless noted", "values": [{"smiles": "OCC(CO)(CCl)CCl", "growth": "96.3% (inactive)"}, {"smiles": "N/C(=N\\OC(=O)c1ccccc1)C(C(=O)NOC(=O)c1ccccc1)C1CCCCC1", "note": "(stereo not given)", "growth": "1.73% (active)"}, {"smiles": "CCCN1CCN(c2ccc3nc(-c4ccc5nc(-c6cc(OC)c(OC)c(OC)c6)[nH]c5c4)[nH]c3c2)CC1", "growth": "97.4% (inactive)"}, {"smiles": "COc1cc(/C=C/C(=O)C(=Cc2ccc(F)c(F)c2)C(=O)/C=C/c2ccc(O)c(OC)c2)ccc1O", "growth": "16.6% (inactive)"}, {"smiles": "Cn1cc(-c2nc(-c3cn(C)c4ncccc34)cs2)c2ccccc21", "growth": "28.4% (inactive)"}, {"smiles": "CN1C(=O)NC(Cc2c[nH]c3c(Cl)cccc23)C1=O", "note": "(stereo not given)", "growth": "98.6% (inactive)"}, {"smiles": "C=CCn1c(C)nc2ccc(Nc3nc(Nc4ccc5nc(C)n(CC=C)c5c4)c4ccccc4n3)cc21", "growth": "-63.2% (active)"}, {"smiles": "O=C1c2cccc3cccc(c23)C(=O)N1CC#Cc1ccc2c3c(cccc13)C(=O)N(CCN1CCNCC1)C2=O", "growth": "93% (inactive)"}, {"smiles": "O=C(O)C(Cc1ccccc1)C(=O)O", "growth": "107% (inactive)"}, {"smiles": "O=C1/C(=C\\c2ccccn2)c2ccccc2N1c1c(Cl)cccc1Cl", "growth": "1.39% (active)"}, {"smiles": "Cc1cc(O)c(C(C)C)cc1Cl", "growth": "101% (inactive)"}, {"smiles": "C=CCn1c(SCC(=O)Nc2ccc(C(=O)/C=C/c3cc(OC)c(OC)c(OC)c3)cc2)nnc1-c1ccc(Cl)cc1", "growth": "12.3% (inactive)"}, {"smiles": "CCOC(=O)C1=C(C)NC(=O)NC1c1ccc(OCC(=O)N/N=C/c2ccc(Cl)cc2)cc1", "note": "(stereo not given)", "growth": "98.3% (inactive)"}, {"smiles": "O=C(Oc1cccc2cccnc12)c1ccccc1", "growth": "93.7% (inactive)"}, {"smiles": "C[C@@H]1N=C(c2ccc3ccccc3c2)Nc2nc3ccccn3c2C1=O", "growth": "-6.75% (active)"}]}]}
